# HepG2 tox: HepG2 cytotoxicity, counter-screen for TGF-b inhibitors; 0.76% of 410,000 active; AID 588856; Potency, µM (highest dose often 46.1 µM), hits mostly cytotoxic; HepG2 CAGA-GFP viability, ATP luminescence, 18 h
#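 HepG2 CAGA-GFP cells (1000/well, DMEM with 1% FBS) received compound, then TGF-beta at 500 pg/mL final, and were incubated 18 hours at 37 degrees C. Viability was read by CellTiter-Glo luminescence. Media-only wells were set as complete cell-killing and DMSO as no toxicity.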
# HT1080NT lethal: kills 2HG-producing HT-1080-NT fibrosarcoma cells. HT-1080-NT fibrosarcoma viability, CellTiter-Glo ATP luminescence, 48 h. Potency, µM (titrated, usually from 46.1 µM), hits mostly cytotoxic. 1.6% of 360,000 active. AID 686970;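 also: NT is the 2HG producing partner of a matched IDH1 knockdown line; nearly all actives have a fitted effect of over 55% in size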
#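 Fibrosarcoma NT cells, 750 per well in 5% FBS RPMI, were exposed to compound for 48 hours. Viability: CellTiter-Glo luminescence.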
# KB-3-1 cytotox: kills parental KB-3-1 adenocarcinoma cells | Potency, µM (top dose mostly 46.1 µM), usual class: cytotoxic | KB-3-1 viability, CellTiter-Glo ATP luminescence, 72 h | AID 1347075 | 1.4% of 400,000 active; also: nearly all actives have a fitted effect of over 60% in size
#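 Luminescent ATP read-out (CellTiter-Glo) measures survival of drug-naive KB-3-1 cells after 72 h compound exposure at 37 °C. Titration series was screened from lowest to highest concentration, with DMSO vehicle plates as background controls.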
# KB-V1 MDR tox: KB-V1 MDR subline cytotoxicity; KB-V1 MDR cells viability, CellTiter-Glo, 72 h; Potency, µM (doses to about 46.1 µM), usual class: cytotoxic; 3.4% of 400,000 active; also: nearly all actives have a fitted effect of over 60% in size
#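 Potencies derive from concentration-effect curves fitted to normalized luminescence (CellTiter-Glo) of KB-V1 cells treated for 72 h at 37 degrees C in phenol-red-free DMEM containing 10% FBS.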
# HT1080 IDH1KD tx: HT-1080 IDH1 knockdown cell toxicity (counter line); HT-1080 IDH1 knockdown viability, ATP luminescence, 48 h; Potency, µM (titrated, usually from 46.1 µM), hits mostly cytotoxic; 2% of 360,000 active
#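 After a 2 h attachment period, IDH1KD HT-1080 cells took pin-transferred compound for 48 h at 37 °C; ATP-based luminescence after 10 min room-temperature reagent incubation reported viability.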
# TGFb inhibitor: inhibitors of TGF-b signaling | HepG2 CAGA-GFP TGF-b/SMAD3 reporter, GFP fluorescence, 18 h; TGF-beta stimulated, 500 pg/mL final | Potency, µM (titrated, usually from 46.1 µM), most hits filed as inhibitors | 1.2% of 410,000 active | AID 588855; also: nearly all actives have a fitted effect of over 65% in size
#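 Inhibition was scored as loss of TGF-beta-induced (500 pg/mL final, 18 hours, 37 degrees C) GFP in HEPG2 cells carrying a CAGA-GFP reporter, in DMEM with 1% FBS. Well GFP was summed per cell; Activity was normalised to unstimulated and stimulated DMSO wells, then concentration-response fitting.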
# A number is an active result; - = inactive; ? = inconclusive; . = not tested or not shown; ! = repeats disagree. Shown are actives, neighbours in structure and some others; about 6.6% of the full set was active somewhere. Calls follow the shape of the dose curve; as a rule, active = well fitted curve in the direction sought with a large enough effect; inconclusive = small, poorly fitted or top-dose-only effect, or another doubt; inactive = no such curve, though single readings can be large; an effect the other way counts as inactive or inconclusive.
SMILES,HepG2 tox,HT1080NT lethal,KB-3-1 cytotox,KB-V1 MDR tox,HT1080 IDH1KD tx,TGFb inhibitor
CC(C)C(=O)N1c2ncnn2C2(CCCCC2)[C@@H]2CCCC[C@@H]21,-,.,-,-,.,-
COc1ccc(NC(=O)c2c(C)oc3ccc(O)c(CN4CCC(C)CC4)c23)cc1Cl,10µM,.,-,-,.,13µM
COc1ccc(CNC(=O)c2sc3nc4n(c(=O)c3c2C)CCCCC4)cc1,-,.,-,-,.,-
CC(=O)OC1CCC2C3CCc4cc(O)ccc4C3CCC12C (configuration not stated),-,?,-,18.4µM,?,-
COc1ccc(-n2nnnc2/C=C\Nc2ccccc2C(=O)c2ccccc2)cc1,-,5.8µM,5.8µM,4.61µM,5.17µM,-
Cc1ccc(S(=O)(=O)n2nc(-c3ccccc3)nc2NCc2ccccc2Cl)cc1,-,.,-,-,.,-
CCOc1ccc(C2=CS/C(=C(\C#N)c3nnc4n3CCCCC4)N2CC)cc1,-,-,-,20.6µM,?,-
COc1cc(/C=C/c2cc[n+](C)c3ccccc23)cc(OC)c1OC,-,.,?,-,.,-
CC1(C)CC(=O)c2cc(C(=O)Nc3cccc4ccccc34)c(=O)[nH]c2C1,-,.,-,-,.,-
CCCC1CCc2c(sc(NC(=O)OCC)c2C#N)C1 (configuration not stated),-,?,?,5.8µM,18µM,-
Cc1ccc(C(=O)COc2nc(C)cc(C)c2C#N)cc1,-,-,-,10µM,-,-
CC(=O)Oc1ccc(C(=O)Nc2cc(C)ccc2NC(=O)COc2ccccc2)cc1,-,-,-,16.4µM,-,-
CC(=O)n1c2ccccc2c2ccccc21,-,-,-,-,-,-
O=C(NC(NC(=S)Nc1ccccc1)C(Cl)(Cl)Cl)c1cccc(Cl)c1 (configuration not stated),13µM,?,?,?,?,4.5µM
O=C(Cc1ccc(Cl)cc1)NC1CCCCCC1,-,-,-,-,-,-
Nc1[nH]n2c(=O)cc(-c3ccccc3)nc2c1N=Nc1ccccc1,-,?,8.2µM,?,?,-
CC(=O)c1c(C)[nH]c(C(=O)Nc2nc(-c3ccc(Cl)cc3)cs2)c1C,-,-,?,?,-,-
CC(C)CNC(=S)NNC(=O)c1csc2c1CCCC2,-,8.9µM,-,-,?,?
CN1CCN(c2ccc(S(=O)(=O)N3CCCCC3)cc2NC(=O)c2ccc3ccccc3c2)CC1,-,-,?,10µM,?,35µM
CC12CN3CC(C)(CN(C1)C3c1ccc3c(c1)OCO3)C2=O (configuration not stated),-,-,-,-,-,-
COc1ccc(-c2cc(C(=O)Nc3ccn(Cc4ccc(C)cc4)n3)no2)cc1OC,-,.,-,-,.,-
COc1ccc(-n2nc3c(N4CCC(C(=O)NCCc5ccccc5C)CC4)nnc(C)c3c2C)cc1,-,-,-,-,-,-
O=C(Nc1ccc2nc(SCC(=O)N3CCc4ccccc43)sc2c1)c1ccccc1,-,.,.,.,.,-
COC(=O)[C@@]12C[C@@H](CC(=O)NCC3CCCCC3)C(=O)N(Cc3cccc4ccccc34)C1=CCC(C)(C)C2,.,-,?,20.6µM,-,.
O=C(NCC1CCCO1)c1cc(-c2ccccc2)on1 (configuration not stated),-,-,-,21µM,?,-
SMILES,HepG2 tox,HT1080NT lethal,KB-3-1 cytotox,KB-V1 MDR tox,HT1080 IDH1KD tx,TGFb inhibitor
Cc1ccc(-c2cc(C(=O)NCc3cccnc3)no2)cc1,-,-,-,16.4µM,-,-
CC(C)(C)CC(C)(C)c1ccc(O)c(Cc2ccc(Cl)cc2Cl)c1,-,3.66µM,?,?,18.4µM,?
Cc1cccc(N2CCN(C(=O)C3CCC(CNS(=O)(=O)c4cccs4)CC3)CC2)c1C (configuration not stated),-,-,21µM,?,?,-
C=C1NN(C(C)C(=O)O)C(=O)N1c1ccc(OCc2ccccc2)cc1 (configuration not stated),-,.,-,-,.,-
CCn1c(N)[n+](CC(=O)Nc2ccc(SC(F)F)cc2)c2ccccc21,14µM,?,?,?,?,?
O=S(=O)(c1cccs1)N1CCN(CC(O)COC2CCCc3ccccc32)CC1 (configuration not stated),-,-,-,?,-,-
O=C1CC(c2nc3ccccc3n2CCCCOc2ccccc2)CN1c1ccccc1Cl (configuration not stated),-,.,?,-,.,?
CC(C)C[C@H](NC(=O)OC(C)(C)C)c1nnc(SCc2cccc(F)c2)o1,-,-,-,-,-,?
COC(=O)c1sc(NC(=O)C2c3ccccc3Oc3ccccc32)c(C(=O)OC)c1C,-,-,-,12µM,-,-
COc1cc(C2c3cc4c(cc3OC(N3CCOCC3)C2C)OCO4)cc(OC)c1OC(C)=O (configuration not stated),-,?,?,?,?,-
N#Cc1c(N2CCOCC2)nsc1-c1ccccc1,-,-,10µM,?,-,-
O=C1/C(=C/c2ccncc2)SC(=S)N1Cc1ccccc1,-,23µM,?,?,18µM,?
CCOC(=O)c1c(NC(=O)c2cccc(N3C(=O)CCC3=O)c2)sc(C)c1C,-,-,-,10.3µM,-,-
O=[N+]([O-])c1ccc(NNC(=S)Nc2ccc(F)cc2)cc1,-,?,?,20.6µM,?,?
C[C@H]1O[C@@H](n2cc(F)c(=O)[nH]c2=O)[C@H](O)[C@@H]1O,-,-,-,-,-,-
CCCCCc1ccc(-c2ccc(=O)[nH]n2)cc1,-,-,6.5µM,5.2µM,-,-
CCCC(c1c(C)n(C)n(-c2ccccc2)c1=O)c1c(C)n(C)n(-c2ccccc2)c1=O,11.2µM,-,20.6µM,?,?,-
COc1cc(/C=N/NC(=O)NC23CC4CC(CC(C4)C2)C3)ccc1OCC(N)=O,-,-,-,-,-,-
CC(=O)Nc1ccc(-c2ccnc3c2CC(C)(C(=O)NCC2CC2)O3)cc1 (configuration not stated),-,-,-,-,-,-
CCCCCCCCN1[C@@H](CC(=O)O)c2ccc(/C=C/C(=O)O)cc2S1(=O)=O,-,.,-,-,.,-
C=C(C)c1cccc(C(C)(C)NC(=O)N2CCC(C)CC2)c1,-,-,-,18.4µM,-,-
O=c1c(S(=O)(=O)c2ccc(Cl)cc2)cn(Cc2ccc(F)cc2)c2ccc(F)cc12,-,.,-,-,.,-
Cc1ccc(C)c(C(=O)C[n+]2cccc(Br)c2)c1,-,.,?,-,.,-
